Among the data in PubChem BioAssay (EPA / NIEHS) are outcome and AC50 values, retold here.

Broadly, the AC50 is the concentration at which the activity in the assay is half-maximal.

Structures are written as SMILES. Activity calls are given as the source filed them. The calls were made as follows: active = hit-call score of the fitted dose curve at least 0.9, where 1 is the maximum; inactive = score below 0.9.

Common to all, as to details: mRNA level, 48 h; actives raise or lower the signal
Read-out in assay [1]: Cyclin D2 (CCND2), CCND2 (gene 894)
Briefly: LTEA_HepaRG_CCND2: Life Technologies and Expression Analysis (LTEA) Assay for Cyclin D2 (CCND2) using HepaRG (AID 2283449). The procedure, abridged: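 CCND2 transcript levels, quantified by qRT-PCR and normalised to three housekeeping genes, were fitted bidirectionally against 0.5% DMSO. HepaRG cultures were dosed 48 h in duplicate with an 8-point half-log series up to 100 uM.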

Read-out in assay [2]: Cyclin Dependent Kinase Inhibitor 1A (CDKN1A), CDKN1A (gene 1026)
Description: LTEA_HepaRG_CDKN1A: Life Technologies and Expression Analysis (LTEA) Assay for Cyclin Dependent Kinase Inhibitor 1A (CDKN1A) using HepaRG (AID 2283450). Put shortly:
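Expression quantified by Fluidigm qRT-PCR with ACTB, GAPDH and POLR2A normalization, fitted bidirectionally against 0.5% DMSO. Cells: HepaRG, plated 48 h then treated 48 h in serum-free induction medium, top concentration 100 uM with half-log dilutions.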

Read-out in assay [3]: Cyclin D1 (CCND1), CCND1 (gene 595)
Description: LTEA_HepaRG_CCND1: Life Technologies and Expression Analysis (LTEA) Assay for Cyclin D1 (CCND1) using HepaRG (AID 2283451). The procedure, abridged:
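Expression of CCND1 was quantified by qRT-PCR on Fluidigm arrays using ACTB, GAPDH and POLR2A as reference genes. HepaRG cultures, plated 48 h beforehand, were dosed for 48 h at up to 100 uM (half-log, 8 points) in 0.5% DMSO.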

Read-out in assay [4]: catalase (CAT), CAT (gene 847)
Briefly: LTEA_HepaRG_CAT: Life Technologies and Expression Analysis (LTEA) Assay for catalase (CAT) using HepaRG (AID 2283452). The procedure, abridged:
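Expression of CAT was quantified by TaqMan qRT-PCR with ACTB/GAPDH/POLR2A normalization after 48 h chemical exposure of HepaRG. Eight-point half-log series, top 100 uM, in 0.5% DMSO; gain or loss fitted against vehicle.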

Read-out in assay [5]: flavin-containing dimethylaniline monooxygenases 3 (FMO3), FMO3 (gene 2328)
Description: LTEA_HepaRG_FMO3: Life Technologies and Expression Analysis (LTEA) Assay for flavin-containing dimethylaniline monooxygenases 3 (FMO3) using HepaRG (AID 2283453). Put shortly:
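FMO3 transcript quantified by TaqMan qRT-PCR against three housekeeping genes after 48 h chemical exposure of HepaRG cells. Eight-point half-log series, top 100 uM, 0.5% DMSO vehicle; phenobarbital 1mM induction control; up- or down-regulation fitted.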

Read-out in assay [6]: Cytochrome P450 (CYP1A1), CYP1A1 (gene 1543)
Briefly: LTEA_HepaRG_CYP1A1: Life Technologies and Expression Analysis (LTEA) Assay for Cytochrome P450 (CYP1A1) using HepaRG (AID 2283454). Put shortly: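 CYP1A1 transcript levels measured by Fluidigm qRT-PCR against three housekeeping genes, 48 h after chemical dosing of human HepaRG cells (highest concentration 100 uM, half-log steps, 0.5% DMSO vehicle). Gain or loss of signal fitted relative to DMSO.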

Read-out in assay [7]: CFLAR gene, CFLAR (gene 8837)
Description: LTEA_HepaRG_CFLAR: Life Technologies and Expression Analysis (LTEA) Assay for CFLAR gene using HepaRG (AID 2283455). The procedure, abridged:
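Transcript level by qRT-PCR (normalized to ACTB, GAPDH and POLR2A) after 48 h chemical exposure of HepaRG cells, top concentration 100 uM with half-log steps, 0.5% DMSO vehicle, duplicates; fitted bidirectionally against DMSO baseline.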

Read-out in assay [8]: Forkhead box O1 (FOXO1), FOXO1 (gene 2308)
Description: LTEA_HepaRG_FOXO1: Life Technologies and Expression Analysis (LTEA) Assay for Forkhead box O1 (FOXO1) using HepaRG (AID 2283456). Put shortly: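 FOXO1 transcript quantified by qRT-PCR after 48 h chemical exposure (top 100 uM, half-log steps, 0.5% DMSO) of HepaRG cells, housekeeping-normalized (ACTB/GAPDH/POLR2A). Changes fitted in both directions relative to vehicle.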

Read-out in assay [9]: growth arrest and DNA damage 45 (GADD45A), GADD45A (gene 1647)
Briefly: LTEA_HepaRG_GADD45A: Life Technologies and Expression Analysis (LTEA) Assay for growth arrest and DNA damage 45 (GADD45A) using HepaRG (AID 2283458). Put shortly:
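GADD45A expression was measured by TaqMan qRT-PCR against three housekeeping genes (ACTB, GAPDH, POLR2A) after 48 h treatment of HepaRG cells. Eight-point half-log series up to 100 uM in 0.5% DMSO, run in duplicate.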

Read-out in assay [10]: Forkhead box O3 (FOXO3), FOXO3 (gene 2309)
Briefly: LTEA_HepaRG_FOXO3: Life Technologies and Expression Analysis (LTEA) Assay for Forkhead box O3 (FOXO3) using HepaRG (AID 2283459). The procedure, abridged:
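FOXO3 transcript measured by qRT-PCR (normalized to ACTB, GAPDH, POLR2A) after 48 h exposure of HepaRG cells in serum-free induction medium. Duplicates, eight half-log concentrations up to 100 uM, 0.5% DMSO; gain or loss fitted against DMSO.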

Read-out in assay [11]: ABC Transporter (ABCB1), ABCB1 (gene 5243)
Briefly: LTEA_HepaRG_ABCB1: Life Technologies and Expression Analysis (LTEA) Assay for ABC Transporter (ABCB1) using HepaRG (AID 2283460). Put shortly: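 ABCB1 transcript level measured by TaqMan qRT-PCR against three housekeeping genes after 48 h chemical exposure of differentiated HepaRG cells. Top concentration 100 uM, half-log steps, eight points, 0.5% DMSO vehicle; bidirectional fit relative to DMSO.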

Read-out in assay [12]: growth arrest and DNA damage 45 (GADD45B), GADD45B (gene 4616)
Description: LTEA_HepaRG_GADD45B: Life Technologies and Expression Analysis (LTEA) Assay for growth arrest and DNA damage 45 (GADD45B) using HepaRG (AID 2283461). Put shortly:
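Transcript level quantified by Fluidigm TaqMan qRT-PCR with three housekeeping genes for normalization, analyzed for up- or down-regulation against 0.5% DMSO. HepaRG cultures dosed 48 h at eight half-log concentrations up to 100 uM, duplicates.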

Read-out in assay [13]: ABC Transporter (ABCC3), ABCC3 (gene 8714)
Description: LTEA_HepaRG_ABCC3: Life Technologies and Expression Analysis (LTEA) Assay for ABC Transporter (ABCC3) using HepaRG (AID 2283462). Put shortly: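 Transcript level by TaqMan qRT-PCR, normalised to three housekeeping genes, fitted in both directions relative to vehicle. Chemicals tested in duplicate at eight half-log concentrations up to 100 uM for 48 h on HepaRG cells (0.5% DMSO).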

Read-out in assay [14]: ABC Transporter (ABCB11), ABCB11 (gene 8647)
Description: LTEA_HepaRG_ABCB11: Life Technologies and Expression Analysis (LTEA) Assay for ABC Transporter (ABCB11) using HepaRG (AID 2283463). Put shortly: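 ABCB11 transcript levels quantified by TaqMan qRT-PCR against three housekeeping genes after 48 h chemical exposure of HepaRG cultures. Concentrations up to 100 uM in half-log steps, 0.5% DMSO vehicle; both induction and suppression scored.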

Read-out in assay [15]: ABC Transporter (ABCC2), ABCC2 (gene 1244)
Description: LTEA_HepaRG_ABCC2: Life Technologies and Expression Analysis (LTEA) Assay for ABC Transporter (ABCC2) using HepaRG (AID 2283464). Put shortly: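 Endpoint is ABCC2 transcript level from qRT-PCR, normalized to three housekeeping genes and fitted bidirectionally relative to DMSO. Human HepaRG cells received test chemical for 48 h at up to 100 uM (8 points, half-log steps, 0.5% DMSO), duplicate wells.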

Read-out in assay [16]: Broad substrate specificity ATP-binding cassette transporter ABCG2 (Homo sapiens) (UniProt Q9UNQ0)
Briefly: LTEA_HepaRG_ABCG2: Life Technologies and Expression Analysis (LTEA) Assay for ABC Transporter (ABCG2) using HepaRG (AID 2283465). The procedure, abridged: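 ABCG2 transcript was quantified by TaqMan qRT-PCR against three housekeeping genes in HepaRG cells. Cells were treated in duplicate for 48 h across an 8-point half-log series up to 100 uM, with 0.5% DMSO vehicle. Gain or loss versus DMSO was fit.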

Read-out in assay [17]: ATP-citrate lyase (ACLY), ACLY (gene 47)
Description: LTEA_HepaRG_ACLY: Life Technologies and Expression Analysis (LTEA) Assay for ATP-citrate lyase (ACLY) using HepaRG (AID 2283466). Put shortly: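 ACLY mRNA quantified by qRT-PCR on Fluidigm arrays against three housekeeping genes, after 48 h chemical treatment of HepaRG cells (top concentration 100 uM, half-log steps, 0.5% DMSO vehicle). Up- or down-regulation fitted relative to DMSO.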

Read-out in assay [18]: Peroxisomal acyl-coenzyme A oxidase 1 (ACOX1) gene, ACOX1 (gene 51)
Description: LTEA_HepaRG_ACOX1: Life Technologies and Expression Analysis (LTEA) Assay for Peroxisomal acyl-coenzyme A oxidase 1 (ACOX1) gene using HepaRG (AID 2283467). Put shortly:
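ACOX1 transcript levels were quantified by TaqMan qRT-PCR against three housekeeping genes after 48 h chemical exposure of differentiated human HepaRG cells. Exposure used eight half-log steps topping at 100 uM, 0.5% DMSO vehicle, in duplicate. Bidirectional curve fits were made relative to DMSO.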

Read-out in assay [19]: Alkaline Phosphatase, Placental (ALPP) gene, ALPP (gene 250)
Description: LTEA_HepaRG_ALPP: Life Technologies and Expression Analysis (LTEA) Assay for Alkaline Phosphatase, Placental (ALPP) gene using HepaRG (AID 2283468). Put shortly: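 ALPP transcript level, measured by qRT-PCR and normalized to three housekeeping genes (ACTB, GAPDH, POLR2A), after 48 h dosing of differentiated HepaRG in serum-free induction medium. Top concentration 100 uM with half-log dilutions (8 points, 0.5% DMSO, duplicates); bidirectional fitting relative to DMSO.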

Read-out in assay [20]: Bcl-2 (BAD) gene, BAD (gene 572)
Description: LTEA_HepaRG_BAD: Life Technologies and Expression Analysis (LTEA) Assay for Bcl-2 (BAD) gene using HepaRG (AID 2283469). The procedure, abridged:
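Read-out: qRT-PCR of BAD mRNA, normalized to three housekeeping genes. Human HepaRG cultures got 48 h chemical exposure in 0.5% DMSO, duplicate eight-point half-log series topping at 100 uM. Gain or loss of signal fitted versus DMSO vehicle.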

Sequence of Broad substrate specificity ATP-binding cassette transporter ABCG2 (Homo sapiens) (Q9UNQ0 whole entry, looked up): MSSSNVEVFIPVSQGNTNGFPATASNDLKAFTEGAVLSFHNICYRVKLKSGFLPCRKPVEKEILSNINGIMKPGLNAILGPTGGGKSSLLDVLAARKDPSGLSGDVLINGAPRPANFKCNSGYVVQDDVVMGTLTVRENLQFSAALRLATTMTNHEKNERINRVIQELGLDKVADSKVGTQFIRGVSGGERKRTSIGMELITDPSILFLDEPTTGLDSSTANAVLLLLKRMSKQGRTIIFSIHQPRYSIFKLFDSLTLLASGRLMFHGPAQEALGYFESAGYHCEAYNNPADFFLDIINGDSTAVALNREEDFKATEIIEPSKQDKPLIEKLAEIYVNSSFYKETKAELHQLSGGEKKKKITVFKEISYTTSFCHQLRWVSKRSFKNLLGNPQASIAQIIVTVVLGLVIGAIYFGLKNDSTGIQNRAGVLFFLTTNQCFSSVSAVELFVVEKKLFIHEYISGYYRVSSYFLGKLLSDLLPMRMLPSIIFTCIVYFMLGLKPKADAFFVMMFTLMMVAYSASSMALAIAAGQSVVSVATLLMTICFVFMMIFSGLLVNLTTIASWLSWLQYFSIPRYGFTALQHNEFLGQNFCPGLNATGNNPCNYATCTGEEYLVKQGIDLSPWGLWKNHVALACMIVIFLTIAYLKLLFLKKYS

As for `CCC(C)=NO`, the outcome in assay [1], in assay [2], in assay [3], in assay [4], in assay [5] and in assay [7] was inactive. The call in assay [8], in assay [9], in assay [10], in [11], in assay [12] and in assay [13] was inactive. The compound was called inactive in [14], in [15], in assay [16], in [17], in assay [18] and in assay [19]. Moreover, the call in [20] was inactive. Moreover, the concentration at half-maximal activity (AC50) in assay [6] is 49.8 µM (active).
